# This is a sample that favours compounds with a hit; in the whole collection about 4.1% have one here.
# DAX1 inh-1: inhibitors of human orphan nuclear receptor DAX1 (NR0B1) | P51843 | HEK293 Gal4-DAX1 luciferase reporter, luminescence | inhibition, % at 6.75 µM | actives 0.99% (n = 340,000) | AID 504766;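 active = inhibition above the mean over all tested compounds plus 3 SD, cut at about 4.2% in these data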;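 note: inhibition shows as a rise in luminescence from relieved DAX1 repression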
# Target sequence (P51843 207-470 limits assumed): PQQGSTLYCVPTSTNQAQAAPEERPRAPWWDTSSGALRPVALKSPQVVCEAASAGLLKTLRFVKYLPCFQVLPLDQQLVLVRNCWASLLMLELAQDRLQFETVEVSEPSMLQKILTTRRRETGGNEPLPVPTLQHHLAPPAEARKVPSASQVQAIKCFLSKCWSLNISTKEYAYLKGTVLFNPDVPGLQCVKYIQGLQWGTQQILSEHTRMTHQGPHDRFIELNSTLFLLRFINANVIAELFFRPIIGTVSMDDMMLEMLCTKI
# hcDAF12 agonist: activators of H. contortus DAF-12 nuclear receptor; HEK293 hcDAF-12 lit1-tk-luc reporter, luminescence; 0% DMSO, 100% Δ7-dafachronic acid; activation, % at 6.8 µM; actives 1.4% (n = 370,000);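 active = activation above the mean of all tested compounds plus 3 SD, cut at about 5.5% in these data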
# ssDAF-12 act: S. stercoralis DAF-12 activation, primary screen; HEK293 ssDAF-12/GRIP1 lit1-tk-luc reporter, luminescence; % of 3 µM dafachronic acid response; activation, % at 6.8 µM; actives 1% (n = 370,000); AID 652126;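 active = activation above the mean over all tested compounds plus 3 SD, cut at about 0.9% in these data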
# hgDAF-12 ag: hgDAF-12 agonism, primary luciferase screen; AID 687014; HEK293 GAL4-hgDAF12 UAS-luciferase reporter, agonist luminescence; normalized to butyrate control; actives 1.8% (n = 370,000); activation, % at 6.8 µM;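 active = activation above a cutoff set at the mean of all screened compounds plus 3 SD, cut at about 10% in these data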
# DAX1 inh-2: DAX1 (NR0B1) inhibition, primary screen; HEK293T StAR-luciferase reporter, SF-1/DAX-1 repression relief; inhibition, % at 6.8 µM; actives 1.1% (n = 370,000); AID 652010;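 active = inhibition above the mean over all tested compounds plus 3 SD, cut at about 3.6% in these data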;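 note: higher inhibition means more luminescence from relief of DAX-1 repression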
# LXRb hcDAF ctr: counter-screen for hcDAF-12 agonists: agonists of human LXR-beta. shares compounds with hcDAF12 agonist. HEK293 Gal4-LXR tk-luc reporter, luminescence, 24 h; normalized: DMSO 0%, positive control 100%. activation, % at 6.8 µM. 3,400 tested, under 10 active;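 active = mean percent activation of the reporter above a cutoff set as the average over tested compounds plus their standard deviation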
# hcDAF12 conf: confirmation of H. contortus DAF-12 agonists. shares compounds with hcDAF12 agonist. actives 61% (n = 3,400). HEK293 hcDAF-12 lit1-tk-luc reporter, luminescence; % of Δ7-dafachronic acid response. activation, % at 6.8 µM;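 active = mean activation across triplicate tests above the threshold derived from the earlier primary screen, cut at about 5.5% in these data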
# Numbers stand for hits; i = inactive; nt = not tested or not shown.
SMILES,DAX1 inh-1,hcDAF12 agonist,ssDAF-12 act,hgDAF-12 ag,DAX1 inh-2,LXRb hcDAF ctr,hcDAF12 conf
COc1ccccc1Cc1c(-c2ccc(C)cc2)nc2cc(C)c(Br)c(C)n12,nt,9.9,1.9,12.2,i,i,11.3
CC1=NN(c2ccccc2)C(=O)C1N=Nc1ccccc1 (stereo not drawn),i,8.0,i,i,i,i,11.4
CC(=O)Nc1cccc(NC(=S)Nc2cccc3ccccc23)c1,i,7.6,0.9,i,i,i,i
O=C(NCc1ccco1)O[C@H]1CC[C@@]23CCCN2C(=O)CCC[C@H]3C1,nt,i,i,i,nt,nt,nt
COc1ccccc1C(=O)N1CCN(C(=O)[C@@H](Cc2ccccc2)NC(=O)[C@H]2O[C@@H](n3ccc(N)nc3=O)[C@H](O)[C@@H]2O)CC1,nt,i,i,i,i,nt,nt
O=C(OC12CCCN(C1)/C(=C/c1cccc(Cl)c1)C2)c1ccc(Cl)cc1 (stereo not drawn),nt,i,i,i,i,nt,nt
CCn1c(/C=C/c2c[nH]c3ccccc23)nc2ccccc2c1=O,5.2,8.6,1.4,12,i,i,7.8
Cc1ccc(-c2nc3cccnc3s2)cc1NC(=O)c1ccco1,i,13,i,i,i,i,i
COC(=O)C1=C(C)N(Cc2ccc(Br)cc2)C(=S)NC1c1ccc(OC)cc1 (stereo not drawn),nt,i,i,i,i,nt,nt
Cc1ccccc1NC(=O)c1nnn(-c2ccc3c(c2)OCCO3)c1N,i,i,i,i,i,nt,nt
CC(=O)c1cc(-c2cnn(Cc3ccccc3)c2)c(=O)n2c1CCC2,nt,i,i,i,i,nt,nt
CCN(CC)S(=O)(=O)c1ccc2c(c1)N(CC(=O)Nc1ccc(NC(C)=O)cc1)C(=O)CO2,i,6.8,i,i,i,i,i
CN1CCCCC(NC(=O)c2c(F)cccc2F)C1=O (stereo not drawn),nt,i,i,i,i,nt,nt
Cc1cc(C)n2ncc(C(=O)Nc3ccc4c(c3)CCC4)c2n1,nt,6.8,i,i,nt,i,6.2
CCOc1ccc(-c2ccc(SCC(=O)NC3CCCCC3)nn2)cc1,i,i,i,i,i,nt,nt
O=C(C[n+]1cc(Br)cc2ccccc21)c1ccc(Cl)cc1,i,8.2,i,i,i,i,i
C[C@@H](NC(=O)C[C@H]1CC[C@H]2[C@@H](COc3ccc(NC(=O)Nc4ccccc4)cc3C(=O)N2C)O1)c1ccccc1,nt,i,i,i,i,nt,nt
CCN(CC)CCn1c2ccccc2c2nc3ccc([N+](=O)[O-])cc3cc21,nt,9.0,1.1,i,i,i,6.8
Cc1onc(-c2c(Cl)cccc2Cl)c1NC(=O)N1CCSCC1,4.2,8.0,1.8,10.6,i,i,i
COC(=O)C1Cc2c([nH]c3ccccc23)CN1 (stereo not drawn),i,i,i,i,i,nt,nt
COc1ccc(CNC(=O)C2CCCN(c3nc4ccccc4o3)C2)cc1 (stereo not drawn),nt,i,i,i,i,nt,nt
O=C(CCN1CCCC1)Nc1cccc(Br)c1,i,i,i,i,i,nt,nt
COc1ccc(S(=O)(=O)N2CCCCCC2)cc1,i,i,i,i,i,nt,nt
CCOc1ccc(NC(=O)CSc2nc3c([nH]c4ccccc43)c(=O)n2C)cc1,i,9.8,i,i,i,i,6.2
CC(C)CN1C(=O)[C@@]2(CC(=O)N(C)C2c2ccccc2)c2cc(-n3cc(C(C)(C)O)nn3)ccc21 (stereo partly drawn),nt,i,i,i,i,nt,nt
SMILES,DAX1 inh-1,hcDAF12 agonist,ssDAF-12 act,hgDAF-12 ag,DAX1 inh-2,LXRb hcDAF ctr,hcDAF12 conf
Cn1cc(C2CC(c3ccccc3)=NN2C(=O)c2ccccc2)c2ccccc21 (stereo not drawn),i,7.9,i,i,i,i,i
CC(C)(C)c1ccc(/C=N/NC(=O)C2CCCC2)cc1,i,i,i,i,i,nt,nt
Cc1ccc(NN=C2c3ccccc3-c3ccccc32)cc1,i,11,i,i,i,i,9.0
CCOc1ccc(-c2cn(-c3ccc(OC)cc3)c(SC)n2)cc1,i,7.0,i,11,i,i,i
Cc1ccc(OC(C)C(=O)N2CCc3ccccc32)cc1 (stereo not drawn),i,9.4,i,i,i,i,i
O=c1[nH][nH]c(C(F)(F)F)c1C=Nc1ccccc1,i,i,i,i,i,nt,nt
Clc1ccccc1OCc1nc(-c2ccc(Br)o2)no1,i,6.7,i,i,i,i,i
CN(C)CCSc1nnc(-c2ccccc2)o1,i,i,i,i,i,nt,nt
O=CN1Cc2[nH]c3ccccc3c2N(c2ccc(Cl)cc2)C1=O,i,7.0,1.1,i,i,i,i
Cc1ccc(C(=O)COC(=O)CNC(=O)c2ccc(N3C(=O)c4ccccc4C3=O)cc2)cc1C,i,i,i,i,i,nt,nt
CCCC(=O)N1N=C(c2ccccc2)CC1c1cn(C)c2ccccc12 (stereo not drawn),i,8.1,i,i,i,i,i
Cc1ccc(Nc2nc(CSc3nnc(-c4ccccc4C)n3C)cs2)cc1,i,6.8,i,i,i,i,i
Cc1cccc(C2=CC(=O)CC(C)(C)C2=O)c1,nt,i,i,i,i,nt,nt
COc1ccc(Cc2c(-c3cccc(Cl)c3)nc3cc(C)c(Br)c(C)n23)c(C)c1,nt,6.9,2.0,i,i,i,i
COc1ccccc1-c1nc(-c2ccccn2)no1,i,8.6,i,i,i,i,10.3
COc1ccc(C2C(C(=O)N3CCOCC3)CCC(=O)N2c2ccc(OC)cc2)cc1 (stereo not drawn),i,i,i,i,i,nt,nt
O=C(Nc1cccc(-c2cnc3ccccc3n2)c1)c1ccccc1,i,i,i,i,i,nt,nt
COC(=O)C1CN(C2CC2)CCS(=O)(=O)N1Cc1cn(Cc2ccc(F)cc2)nn1 (stereo not drawn),nt,i,i,i,i,nt,nt
CCc1nc2oc3ccccc3c(=O)c2c(=O)n1-c1ccc(C)cc1,nt,11.6,4.0,11.2,i,i,13.8
CCCCN1CC(COCc2ccccc2)Oc2cccc(Oc3ccc(F)cc3OC)c2S1(=O)=O (stereo not drawn),nt,i,i,i,i,nt,nt
O=c1c2cc(Cl)ccc2[nH]c(=S)n1Cc1cccs1,i,6.7,i,i,i,i,i
Cc1ccc(NC(=O)COC(=O)C2=COCCO2)cc1,i,i,i,i,i,nt,nt
O=C(CCS(=O)(=O)c1ccccc1)Nc1cc(Cl)ccc1F,nt,i,i,i,i,nt,nt
CC(=O)Nc1ccc(C(=O)Nc2ccc3c(c2)OCO3)cc1,i,i,i,i,i,nt,nt
O=C(CCN1CCN(c2ccccc2)CC1)Nc1cccc(Br)c1,i,6.8,i,i,i,i,i

# Bioassay records from PubChem.
